Measured values: PubChem BioAssay (NCATS)
Results filed as inconclusive are left out. The source made the active and inactive calls. Calls follow the shape of the dose curve; as a rule, active = well fitted cell-killing curve with a large enough effect; inconclusive = small, poorly fitted or top-dose-only effect; inactive = flat fitted curve, though single readings scatter.

Assay: Quantitative highthroughput screen to assess conditional lethalithy of NOMO1 cells grown in RPMI1640 with dialyzed fetal bovine serum (RPMI+ds) (AID 1963877); also: nearly all actives have a fitted effect of over 30% in size
Settings: NOMO1 in RPMI+dialyzed FBS viability, ATP luminescence, 48 h; series mostly up to 45.8 µM; viability: at the top concentration
Source text: Assay Provider: Jason Cantor Ph.D.
Department of Biochemistry
University of Wisconsin-Madison, Madison, WI, USA
Chemical screening studies have identified drug sensitivities across hundreds of cancer cell lines but most putative therapeutics fail to translate. Discovery and development of drug candidates in models that more accurately reflect nutrient levels in human blood is a major challenge. Here we performed high-throughput screens in conventional versus Human Plasma-Like Medium (HPLM) to identify compounds that were "missed" when screening using the artificial culture condition. Sets of conditional anticancer compounds spanned phases of clinical development and included non-oncology drugs were assessed. […] We also traced conditional phenotypes for several chemotherapeutics to availability of HPLM-specific metabolites and confirmed others for compounds whose reported targets are encoded by nonessential genes. Our findings establish generalizable strategies for exploiting conditional lethality in HPLM to reveal therapeutic candidates and mechanisms of action in cancer cells.
Described herein are the results of each viability screens against three cell lines: NOMO1 (an acute myeloid leukemia cell line); P12-Ichikawa (a T-cell acute lymphoblastic leukemia); and SEM (a B-cell ALL). Each assay was screened using 3 different cell culture media: homemade human plasma-Like medium with 10% dialyzed fetal bovine serum (HPLM+ds); RPMI1640 with 10% untreated FBS and 5mM glucose (RPMI+s); and RPMI1640 with 10% dialyzed fetal bovine serum and 5 mM glucose (RPMI+ds).
PROTOCOL TABLE (as described by Inglese J, Shamu CE and Guy RK. 2007)
SEQUENCE No. (e.g., 1, 2, 3, etc.); […] (e.g., Cells, Incubation, Reagent, etc.); VALUE and DESCRIPTION.
1; Cells; 5 uL; white, solid bottom 1536-well Greiner assay plate.
2; Compounds; 23 nL; Kalypsis pin tool (Wako USA) equipped with a 1536-well pin head to transfer to the assay plates.
3; Incubation; 48 hours; 37C incubation.
4; Reagent; 3 uL; CellTiter Glo (Promega).
5; Incubation; 5 min, room temperature
6; Detection; Luminescence, Viewlux PerkinElmer.
NOTES (numbers refer to Sequence numbers above)
1. Briefly, 5 ul of cell reagent was dispensed using a Multidrop Combi Dispenser. The NOMO1 and SEM cells were plated at 500 cells/well and the P12-Ichikawa line at 1000 cells/well.
2. After seeding the cells, 23 nL of MIPE 4.1 library compounds (in DMSO) were added to each plate using a Kalypsys 1536 Pintool dispenser. Bortezomib at final concentration of […] and DMSO were added to each plate as positive and negative controls respectively. For each screen, MIPE 4.1 compounds were added over an eleven-point concentration range […] in 3-fold dilutions.
3. Each plate was covered with a stainless steel gasketed lid to prevent evaporation and incubated for 48 hour at 37C, 95% relative humidity, and 5% CO2.
4-5. Three microliter CellTilter-GloTM luminescent substrate mix (Promega) reagent was added to the assay plate and incubated at room temperature for 5 min.
6. The luminescence signal was measured using a ViewLux (PerkinElmer) multiplate reader with a 2 second exposure time per plate. Data for each compound were normalized as percent viability such that measurements for DMSO and the empty well controls in each plate were defined as 100% and 0%, respectively.
Potency is read from the fitted curve at half-maximal effect.

SMILES	viability	Potency
COc1ccnc2[nH]cc(C(=O)C(=O)N3CCN(C(=O)c4ccccc4)C[C@@H]3C)c12	97.7% (inactive)	
O=c1c(-c2ccc(O)cc2)coc2cc(O)ccc12	102% (inactive)	
CC=CC1=C(C(=O)O)N2C(=O)[C@H](NC(=O)[C@H](N)c3ccc(O)cc3)[C@@H]2SC1		2.64 µM (active)
CC[C@@H](C)[C@H](NC(=O)[C@H](CC1CCCCC1)NC(=O)c1ccno1)C(=O)N1CCC2(CCc3ccccc32)CC1	106% (inactive)	
NC[C@H]1O[C@H](O[C@@H]2[C@@H](O)[C@@H](O[C@H]3O[C@H](CO)[C@@H](O)[C@H](N)[C@@H]3O)[C@H](N)C[C@@H]2N)[C@H](O)[C@@H](O)[C@H]1O	99.8% (inactive)	
CC(=O)N(C)C1(c2ccccc2)CCN(CCC[C@]2(c3ccc(Cl)c(Cl)c3)CCCN(C(=O)c3ccccc3)C2)CC1		1.87 µM (active)
COc1cc(C)c(Sc2cnc(NC(=O)c3ccc(CNC(C)C(C)C)cc3)s2)cc1C(=O)N1CCN(C(C)=O)CC1 (stereo not given)	105% (inactive)	
CN(C)c1cccc(-c2c3c(=O)n(-c4ccccc4Cl)[nH]c3cc(=O)n2C)c1		0.831 µM (active)
CN1CCC(COc2cnc(-c3cccc(Cn4nc(-c5cccc(C#N)c5)ccc4=O)c3)nc2)CC1	103% (inactive)	
CCc1cncnc1N1CCN(Cc2nc3ccc(C(F)(F)F)cc3[nH]2)CC1	88.8% (inactive)	
CC1COc2c(N3CCN(C)CC3)c(F)cc3c(=O)c(C(=O)O)cn1c23 (stereo not given)	99.6% (inactive)	
COc1cc2ncn(-c3cc(OCc4ccccc4S(C)(=O)=O)c(C#N)s3)c2cc1OC	77.7% (inactive)	
Cc1ccccc1C(C(=O)NC1CCCCC1)N(C(=O)CNc1ccc(C#N)cc1)c1cccc(F)c1 (stereo not given)	87% (inactive)	
C[C@@H](NCc1cc2ccccc2[nH]1)c1cccc2ccccc12	111% (inactive)	
COc1ccc(-c2cc(=O)c3c(O)cc(O[C@@H]4O[C@H](CO[C@@H]5O[C@@H](C)[C@H](O)[C@@H](O)[C@@H]5O)[C@@H](O)[C@H](O)[C@@H]4O)cc3o2)cc1O	103% (inactive)	
CCOC(=O)C1=C(O)C(=O)N(Cc2ccccc2)C1	96.5% (inactive)	
Nc1ccn([C@@H]2CS[C@H](CO)O2)c(=O)n1	88.7% [at 92.2 µM] (inactive)	
COc1ccc2c(c1)c(C1=C(c3c[nH]c4ccccc34)C(=O)NC1=O)cn2CCCN(C)C	88.3% (inactive)	
CC(=O)O[C@H]1C[C@@H]2CC[C@H]3[C@H]4C[C@H]([N+]5(C)CCCCC5)[C@@H](OC(C)=O)[C@@]4(C)CC[C@@H]3[C@@]2(C)C[C@H]1[N+]1(C)CCCCC1	98% (inactive)	
CC1(C)CC(O)CC(C)(C)N1[O]	104% (inactive)	

SMILES	viability	Potency
O=C(Nc1ccccc1)Nc1ccc(-c2ccc(C(=O)[C@H]3CCC[C@H]3C(=O)O)cc2)cc1		6.62 µM (active)
O=C(Nc1cc(C(F)(F)F)cc(C(F)(F)F)c1)c1cc(Cl)ccc1O		2.96 µM (active)
N#Cc1ccc(C(c2ccc(C#N)cc2)n2cncn2)cc1	104% (inactive)	
COc1cccc(N(C)C(=S)Oc2ccc3c(c2)CCCC3)n1	106% (inactive)	
O=c1cc(N2CCOCC2)oc2c(-c3ccccc3)cccc12	110% (inactive)	
O=C(O)c1ccc(O)c2ncc(N3CCOCC3)cc12	87.7% (inactive)	
Cc1cccc(-c2[nH]c(C(C)(C)C)nc2-c2ccc3c(c2)OCO3)n1		9.35 µM (active)
Cn1cc(CNCC2CCN(c3ncc(C(=O)NO)cn3)CC2)c2ccccc21		0.332 µM (active)
O=c1c2ccccc2nc2n1CCc1c-2[nH]c2ccccc12	91.4% (inactive)	
COC(c1ccccc1)(c1ccccc1)[C@H](Oc1nc(C)cc(C)n1)C(=O)O	86.1% (inactive)	
NC(=O)c1ccc(-c2nc(-c3ccc4c(c3)OCCO4)c(-c3ccccn3)[nH]2)cc1	110% (inactive)	
Cn1cc(C=CC(=O)c2cccc(F)c2)cc1C=CC(=O)NO	88.1% (inactive)	
CC(=O)OCC(=O)[C@@]1(O)CC[C@H]2[C@@H]3CCC4=CC(=O)CC[C@]4(C)[C@@H]3C(=O)C[C@@]21C	101% (inactive)	
COc1cc(N2CCN(C)CC2)ccc1Nc1nc(N)c(C(=O)c2c(Cl)cccc2Cl)s1	96.7% (inactive)	
O=c1ccn([C@@H]2O[C@H](CO)[C@H](O)[C@@H]2F)c(=O)[nH]1	106% (inactive)	
O=C1Cc2cc(CCN3CCN(c4nsc5ccccc45)CC3)c(Cl)cc2N1	91% (inactive)	
OC(CN1CCC(Cc2ccc(F)cc2)CC1)c1ccc(Cl)cc1 (stereo not given)	96.8% (inactive)	
CCCCCCCCCCCCCCCCCCCCCCO	108% (inactive)	
O=c1c(-c2ccc(O)cc2)coc2cc(O)cc(O)c12	92.7% (inactive)	
C=C(C)[C@@H]1CC[C@]2(C(=O)O)CC[C@]3(C)[C@H](CC[C@@H]4[C@@]5(C)CC[C@H](O)C(C)(C)[C@@H]5CC[C@]43C)[C@@H]12	91.6% (inactive)	
